Assay results: ChEMBL document CHEMBL3988442, “University of Dundee, Small-Polar-MMV Screening Library” (2021)
The campaign covered roughly 48,000 compounds. About 13,000 (27%) showed an effect of 50% or more. Some of the results follow.

Test system: Wolbachia pipientis
Assay: Anti-Wolbachia Cell-Based Screen
Assay type: functional
Set-up: scale not given: in the data most compounds retested in dose-response had high values
Settings: 5 µM

| SMILES | Percent Effect |
| --- | --- |
| CN1CCC(N(C)C(=O)CCc2ccc(F)c(F)c2)C1=O (stereo not given) | 2.381% |
| CCOc1ccc(CN2CC[C@](C)(O)C(C)(C)C2)cn1 | -8.073% |
| CNC(=O)C1CCN(c2ncnc3c2CCN(C(=O)C2CC2)C3)C1 (stereo not given) | -3.996% |
| Cc1ccc(N2CCCC3(CCN(C(=O)CC(F)(F)F)C3)C2)nn1 (stereo not given) | -9.607% |
| Cc1n[nH]c(C)c1NC(=O)CN1CCN(c2nccs2)C(C)C1 (stereo not given) | 95.63% |
| O=C1CCCc2cc(-c3csc(CCN4CCOC4=O)n3)ccc2N1 | 2.984% |
| CCN(CC)Cc1cn2c(n1)CN(C1CCOC1)CC2.O=C(O)C(F)(F)F.O=C(O)C(F)(F)F (stereo not given) | 96.5% |
| COCc1nc(C(=O)NS(=O)(=O)c2ccc(C)cc2C)cs1 | -13.89% |
| CCN1CCC(NC(=O)CN2CCCCC2Cn2cccn2)CC1 (stereo not given) | 8.022% |
| c1csc(CCN2CCCC2c2noc(C3CC3)n2)c1 (stereo not given) | -13.07% |
| CC(c1nc(C2CC2)no1)N1CCN(CCOCC(F)(F)F)CC1 (stereo not given) | 15.62% |
| COc1ccc(NC(=O)NCC(O)c2ccc(F)cc2F)c(OC)c1 (stereo not given) | 9.274% |
| CC1=C(CCN2CCCC(O)C2)C(C)(C)CCC1 (stereo not given) | -3.829% |
| CCc1nc(CN2CCCN(C(=O)c3cncnc3C)CC2)cs1 | 14.37% |
| CCCn1ccnc1SCCNS(=O)(=O)c1ccccc1 | 8.595% |
| O=C(C1CC=CC1)N1C[C@H]2CN(Cc3ccncc3)C(=O)[C@H]2C1.O=C(O)C(F)(F)F | 103% |
| CS(=O)(=O)Nc1cccc(CNC(=O)CCc2ccsc2)c1 | -4.988% |
| Cc1nnc2n1CCN(CC(=O)NC(C)c1cc3ccccc3o1)C2 (stereo not given) | -0.5236% |
| CN(C)c1cccc(C(=O)Nc2cnn(Cc3ccncc3)c2)c1 | 11.2% |
| O=C(CC1CCc2ccccc21)NC1(C(=O)O)CCOCC1 (stereo not given) | -1.321% |
| O=C(O)C(F)(F)F.c1cnn(Cc2nnc3n2CCCN(CC2CCOCC2)C3)c1 | -9.289% |
| CCOc1no[n+]([O-])c1-c1ccccc1 | 142.4% |
| CN(C)C(=O)C1CCc2nnc(CNC(=O)c3ccc(Cl)cc3Cl)n21 (stereo not given) | 114.2% |
| CC(=O)N1CCCC2(C1)CN(C(=O)C1CCCCC1)CCO2 (stereo not given) | -22.57% |
| CC(=O)N1CC[C@H]2CC(=O)N(Cc3ccc4c(c3)OCO4)CC[C@H]2C1 | 1.484% |
| COc1cccn(Cc2nnc(-c3cccnc3)o2)c1=O | -29.57% |
| COCCN1CCC(NCc2ccc(F)cc2F)C1 (stereo not given) | 87.91% |

| SMILES | Percent Effect |
| --- | --- |
| CC(C)[C@H](Nc1nc(C2CCCC2)nc2c1cnn2C)C(N)=O | -0.02427% |
| CN(C)Cc1nnc(C2CCCN(c3cc(C(F)(F)F)ccn3)C2)n1C (stereo not given) | -6.748% |
| Cc1cccc(CN2CCC(c3nnsc3S(C)(=O)=O)CC2)c1 | 168.1% |
| Cc1[nH]nc(CCC(=O)NCC2CCCN(C3CCCC3)C2)c1C (stereo not given) | 91.65% |
| Cc1nc2ccccc2nc1CN(C)C1CCCN(c2cccnn2)C1 (stereo not given) | 3.642% |
| O=C(c1ccsc1)N1CC(c2nc(-c3ccc[nH]c3=O)no2)C1 | -1.062% |
| CNc1cc(-c2cc(OC)c(OC)c(OC)c2)ncn1 | 63.03% |
| O=c1ccc(-c2ccccc2F)nn1CCN1CCCS1(=O)=O | -2.823% |
| CCc1nccn1CC(=O)N1C[C@H]2CC[C@@H]1CN(c1ncccn1)C2 | 11.21% |
| CC(Cn1cccn1)NS(=O)(=O)Cc1ccc(F)cc1 (stereo not given) | 0.5755% |
| O=C1NCCN(CC2CCCCC2)C1CC(=O)N1CCc2n[nH]cc2C1 (stereo not given) | -15.6% |
| COC(=O)c1ccoc1CN(C)CC(=O)N(C)C | 115.3% |
| COc1ccc(C)cc1CN1CCN(Cc2nccn2C)C(C)C1 (stereo not given) | -12.47% |
| CC(C)n1ccnc1C1CCCN(c2nc3ccccc3s2)C1 (stereo not given) | 8.79% |
| Cc1nc(N(C)Cc2cccc(O)c2)nc2cc(S(C)(=O)=O)ccc12 | -16.37% |
| O=C(O)C(F)(F)F.O=C1CCC2(CCCN(Cc3ccccc3F)C2)N1CC1CC1 (stereo not given) | -58.45% |
| O=C(c1cccnc1N1CCOCC1)N1CCCC(n2ccnc2)C1 (stereo not given) | -11.91% |
| Cn1nccc1C(=O)NCCN1CCC(O)(c2ccc(F)cc2)CC1 | 137.8% |
| O=C(N[C@@H]1CC[C@@H](n2ccnc2)[C@@H]1O)c1cc2c(s1)CCC2 | 100.6% |
| CCn1cc2c(n1)C(COCC1CC1)CN(C(=O)c1ccsc1)C2 (stereo not given) | 2.501% |
| CC(C)[C@]1(O)CN(C(=O)CNC(N)=O)C[C@H]1C | 90.92% |
| CCN1CCNC(=O)C12CCN(S(=O)(=O)c1ccc(F)cc1)CC2 | -6% |
| O=C(COCc1nc(-c2ccncc2)no1)N1CCCC1 | -11.18% |
| COc1ccc2c(c1)CC(NCCCn1cc(C)cn1)CC2 (stereo not given) | 28.69% |
| COCCC1(C(=O)O)CCCN(CC(=O)NCCc2ccccc2)C1 (stereo not given) | -1.604% |
| CCN1Cc2c(C(=O)NC(C)C(C)C)ncn2-c2ccccc2S1(=O)=O (stereo not given) | 6.168% |
| CNc1nc(C)cc(N2CCC(C(=O)O)(n3ccc(C(C)C)n3)CC2)n1 | -25.68% |

| SMILES | Percent Effect |
| --- | --- |
| CC(=O)N1CCOC(CNC(=O)c2cccc(CCC(C)(C)O)c2)C1 (stereo not given) | 13.88% |
| O=C(Nc1nncs1)N(Cc1cccc(O)c1)C1CC1 | -1.611% |
| CC(C)c1nncn1CCNC(=O)c1ccc(Cl)cc1O | 126.8% |
| O=C(NC1CC1)c1cnc(-c2noc3cc(N4CCCCC4)ccc23)s1 | -8.879% |
| Cc1cnccc1CN1CC[C@H](Oc2cccc(F)c2)[C@@](C)(O)C1 | 130.7% |
| CC(C)c1n[nH]c(C(=O)Nc2ccncc2)c1Br | -16.38% |
| O=C(N1CCSCC1)C1(O)Cc2ccccc2C1 | 1.421% |
| O=C(CS(=O)(=O)Cc1cccc(Br)c1)Nc1cn[nH]c1 | 6.351% |
| COc1ccc(NC(=O)CCSc2ccc3nncn3n2)c(OC)c1 | 100.6% |
| CCOC(=O)N1CCC(NC(=O)c2cccc(C3CCCNC3)c2)CC1 (stereo not given) | 94.34% |
| CCN(Cc1cccc(C(=O)Nc2ncc(C)s2)c1)[C@H]1COC[C@@H]1O | -30.5% |
| CCn1ncc2c1C(COC)N(C(=O)c1ccc3c(c1)OCO3)CC2.O=C(O)C(F)(F)F (stereo not given) | 10.43% |
| CS(=O)(=O)c1ccc(NCc2ccc(F)cc2)cn1 | -13.54% |
| Cc1ccc(S(=O)(=O)N2Cc3c(CN(C)C)nn(C)c3C2)cc1 | -16.71% |
| CC(c1ccc(F)cc1)n1ccnc1-c1cc2n(n1)CCCNC2 (stereo not given) | -9.513% |
| CS(=O)(=O)N1CCCCCC1c1cc(-c2ccc(F)cc2)no1 (stereo not given) | 132.6% |
| Cc1nc2c(c(N3CCC4(CCCNC4=O)C3)n1)CCC2 (stereo not given) | 3.026% |
| CC(C)c1cn(CC(=O)NC2CC(=O)N(CCc3ccccc3)C2)nn1 (stereo not given) | 94.88% |
| Cc1noc([C@@H]2C[C@H](NC(=O)NC(C)C)CN2C)n1 | -7.021% |
| COCCn1cc2c(n1)C(CNCc1ccc(F)cc1)OCC2.O=C(O)C(F)(F)F.O=C(O)C(F)(F)F (stereo not given) | 10.33% |
| CCN1CCCN(C(=O)c2cnc(OC(C)C)c(Cl)c2)CC1 | 20.31% |
| Cc1nc(CN(Cc2ccc3c(c2)OCCO3)C2CCCC2)no1 | 158.9% |
| COCCN1CCO[C@H]2CN(Cc3cc[nH]n3)C[C@H]21.O=C(O)C(F)(F)F.O=C(O)C(F)(F)F | 90.56% |
| COCCN1CCCC(O)(CN2CCCN(c3ncccn3)CC2)C1=O (stereo not given) | -4.112% |
| CC(C)CNC(=O)c1ccc(NC(=O)NC(C)c2ccccn2)cc1 (stereo not given) | -15.83% |
| COC(=O)C(NC(=O)C1CCCC1)c1cc(F)ccc1F (stereo not given) | 111.2% |
| Cn1nc2c(cc1=O)CN(Cc1nnc(C3CC3)o1)CC2 | 7.472% |

| SMILES | Percent Effect |
| --- | --- |
| CCn1cc(NC(=O)NCC(O)CN2CCCCC2)cn1 (stereo not given) | -8.278% |
| CCCN1CCc2nc(SCc3ccc(F)cc3)[nH]c(=O)c2C1 | 101.4% |
| COCCN1CCC(CN(CC2CCCO2)C(=O)Cn2cccn2)CC1 (stereo not given) | 105.2% |
| Cc1cnn(CCNCC(=O)NCCOc2ccccc2)c1 | -6.94% |
| COc1ccccc1N1CCC(CNC(=O)CN2CSCC2=O)C1 (stereo not given) | -5.034% |
| CCCOC1CCCN(c2nc(CC)nc3c2cnn3C)C1 (stereo not given) | 107.1% |
| CCn1c(CN2CCCC2)nnc1C1CCN(Cc2cccnc2)CC1 | -3.145% |
| CC(=O)c1cc(CN2C[C@H]3CC[C@@H]2CN(S(C)(=O)=O)C3)cs1 | 11.24% |
| CCN1CCN(c2ccc(F)cc2C(C)NCc2ccccn2)CC1 (stereo not given) | 9.781% |
| Cc1cnc(C(=O)N2C[C@H]3CN(Cc4nccs4)C[C@H]3C2)cn1 | 103.8% |
| CCc1nc(C)c([C@H]2CN(C)C[C@@H]2C(=O)Nc2ccc(OC)cc2)[nH]1 | 7.798% |
| Cc1cc(CN2CCc3nc(N4CCOCC4)nc(O)c3CC2)c(C)s1 | 112.9% |
| O=C(NCC1CC1)C1CCC2(CCN(C(=O)c3cccnc3)CC2)O1.O=C(O)C(F)(F)F (stereo not given) | 93.2% |
| CCN1CCN(c2ncnc3c2CCN(C(=O)C2CC2)C3)CC1 | -21.72% |
| O=C(CCN1CCC(C(=O)c2cc(F)ccc2F)CC1)NC1CCCC1 | -34% |
| Cc1cc(C)nc(C2CCCN2C(=O)c2cnco2)n1 (stereo not given) | 140.7% |
| CC(C)CN1C(=O)CC[C@H]2CN(Cc3ncc[nH]3)CC[C@H]21 | -0.2124% |
| COCCc1noc(-c2cn(Cc3ccc(OC)cc3)nn2)n1 | 3.926% |
| CCSCc1ccc(C(=O)N2CCCN(CC(N)=O)CC2)cc1 | 111.3% |
| CCN1CCCC1CN(Cc1ccoc1)CC1CCN(CCOC)CC1 (stereo not given) | 3.887% |
| CN(C)C(CNCc1nc(-c2ccsc2)no1)c1cccc(F)c1 (stereo not given) | 29.87% |
| Clc1ccc2nncc(N3CCCCC3)c2c1 | -7.543% |
| Cc1ccc(N2CCC(CCN3CCCC3=O)CC2)nn1 | 86.49% |
| COc1ccccc1OCCCN(C)c1cc(C)nc(N)n1 | -7.239% |
